KB-V1 MDR tox: qHTS assay for MDR1-selective chemotherapeutics: Primary screen using the drug-selected MDR subline cells KB-V1 | KB-V1 MDR cells viability, CellTiter-Glo, 72 h | Potency, µM (doses to about 46.1 µM), actives largely listed as cytotoxic | 400,000 tested, 3.4% active; also: nearly all actives have a fitted effect of over 60% in size
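KB-V1 cells (P-gp-expressing MDR subline of KB-3-1) in phenol-red-free DMEM with 10% FBS were exposed to library compounds over a concentration series for 72 h at 37 degrees C. Viability read by CellTiter-Glo luminescence; concentration-effect curves fitted after normalization.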
KB-3-1 tox: qHTS assay for MDR1-selective chemotherapeutics: Primary screen using the parental adenocarcinoma cell KB-3-1; AID 1347075, 2019; KB-3-1 viability, CellTiter-Glo ATP luminescence, 72 h; Potency, µM (highest dose often 46.1 µM), hits mostly cytotoxic; 400,000 tested, 1.4% active; also: nearly all actives have a fitted effect of over 60% in size
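Cytotoxicity in the drug-sensitive parental line KB-3-1 was scored as loss of CellTiter-Glo luminescence following 72 h incubation with compound. Values come from curve fitting of normalized concentration-response data.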
DT40 TDP1 CPT: qHTS for Inhibitors of human tyrosyl-DNA phosphodiesterase 1 (TDP1): qHTS in cells in presence of CPT; Potency, µM (highest dose often 46.2 µM), without a hit: top-dose activity change, negative = growth inhibition, hits mostly inhibitors; AID 686979, 2013; 420,000 tested, 12% active; chicken DT40 Tdp1-/-;hTDP1 cells + 20 nM CPT, ATP luminescence, 48 h; also: nearly all actives have a fitted effect of over 55% in size
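Cell growth measured by CellTiter-Glo luminescence after a minimum 48 h, 37 C compound exposure with 20 nM CPT in Tdp1-knockout DT40 cells stably expressing hTDP1, seeded 400/well; qHTS titration format.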
HT1080 IDH1KD tx: qHTS for induction of synthetic lethality in tumor cells producing 2HG: qHTS for the HT-1080-IDH1KD cell line; HT-1080 IDH1 knockdown viability, ATP luminescence, 48 h; Potency, µM (doses to about 46.1 µM), for inactives: at the highest dose activity, negative = toxicity, most hits filed as cytotoxic; 360,000 tested, 2% active;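 also: 0% = DMSO wells and -100% = cell-free medium wells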
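Assay cells: HT-1080 with IDH1 knockdown, 750 per well, RPMI/5% FBS. Exposure: 48 h at 37 °C following 2 h pre-incubation. Read: CellTiter-Glo luminescence; fitted concentration-response, curve class assigned.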
DT40 TDP1 no CPT: qHTS for Inhibitors of human tyrosyl-DNA phosphodiesterase 1 (TDP1): qHTS in cells in absence of CPT | 420,000 tested, 15% active | Potency, µM (doses to about 46.2 µM), inactives show top-dose activity change, negative = growth inhibition, hits mostly inhibitors | DT40 Tdp1-/- hTDP1 cells, no CPT, ATP luminescence, 48 h; also: nearly all actives have a fitted effect of over 55% in size
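A cellular qHTS used chicken DT40 cells lacking endogenous Tdp1 but carrying stably transfected human TDP1. Compounds were applied without camptothecin, and cell growth kinetics were judged by ATP-dependent luminescence after ≥48 hr.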
HT1080-NT tox: qHTS for induction of synthetic lethality in tumor cells producing 2HG: qHTS for the HT-1080-NT fibrosarcoma cell line. Potency, µM (top dose mostly 46.1 µM), inactives show at the highest dose activity, negative = less viability, usual class: cytotoxic. 360,000 tested, 1.6% active. HT-1080-NT fibrosarcoma viability, CellTiter-Glo ATP luminescence, 48 h. AID 686970, 2013;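 also: NT is the 2HG producing partner of a matched IDH1 knockdown line; 0% = DMSO-treated cells and -100% = media-only wells without cells; nearly all actives have a fitted effect of over 55% in size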
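Fibrosarcoma NT cells, 750 per well in 5% FBS RPMI, were exposed to compound for 48 hours. Viability: CellTiter-Glo luminescence.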
The depositor's hits bear a star; i = inactive; u = inconclusive; x = no result shown; ! = a repeat was not active. A selection: hits, their analogues and other compounds. The true share with any hit is near 19%. Calls follow the shape of the dose curve; as a rule, active = well fitted curve in the direction sought with a large enough effect; inconclusive = small, poorly fitted or top-dose-only effect, or another doubt; inactive = no such curve, though single readings can be large; an effect the other way counts as inactive or inconclusive. Unless noted, % is scaled to controls: 0 for no effect and ±100 for the full control effect; potency is read from the fitted curve at half-maximal effect.

SMILES	KB-V1 MDR tox	KB-3-1 tox	DT40 TDP1 CPT	HT1080 IDH1KD tx	DT40 TDP1 no CPT	HT1080-NT tox
COCCCNc1ncnc2onc(-c3ccc(F)cc3)c12	i	i	4%	x	u	x
O=[N+]([O-])c1ccc(S(=O)(=O)N2CCN(c3ccccn3)CC2)cc1	i	i	5%	1%	-10%	2%
COc1ccc2c(c1)C(=O)C1NC(=O)NC(=O)C1(Br)N2 (stereo not given)	u	i	-5%	6%	-2%	0%
O=C(/C=C1\C(=O)Nc2ccccc21)/C=C1\C(=O)Nc2ccccc21	i	u	1.5µM*	u	1.8µM*	u
Cc1ccc(CSc2nc(=O)c3c(C)cc(C)nc3n2C2CC2)cc1	i	i	21µM*	x	21µM*	x
COc1ccc(CN2CCn3ncc(C(=O)Nc4cc(C)cc(C)c4)c3C2=O)cc1	i	i	5.8µM*	u	u	u
COc1ccc(CCNC(=O)c2cc(S(=O)(=O)N3CCCCC3)ccc2Cl)cc1	i	i	26µM*	0%	16µM*	0%
C=CCN(CC=C)CC(O)CN(c1cc([N+](=O)[O-])ccc1OC)S(=O)(=O)c1ccccc1 (stereo not given)	i	i	-12%	-11%	-26%	-9%
O=C(C1CCN(c2nnc(-n3cccc3)s2)CC1)N1CCN(Cc2ccc3c(c2)OCO3)CC1	i	i	u	-10%	15µM*	1%
Cn1c(=O)cc(NCCc2ccccc2)[nH]c1=O	u	u	7.3µM*	-27%	10µM*	-23%
O=C(Nc1c(O)c2ccccc2[nH]c1=O)c1ccco1	i	i	-2%	10%	7%	6%
COc1ccc(CNC(=O)C2(C)Cc3c(-c4ccc5c(c4)OCO5)ccnc3O2)cc1OC (stereo not given)	i	i	u	u	16µM*	-16%
CCCC[C@@H]1Cc2[nH][nH]c(=O)c2[C@H](c2cccc3ccccc23)O1	i	i	5%	26µM*	-24%	u
O=C(CN1CCN(S(=O)(=O)/C=C/c2ccccc2)CC1)NCC(F)(F)F	i	i	3%	-1%	-23%	7%
CCOC(=O)CC1COCCN1C(=O)c1ccc2oc(Cc3ccccc3)nc2c1 (stereo not given)	u	i	-18%	23%	-18%	23%
CCc1ccccc1NS(=O)(=O)c1ccc(NC(=O)N2CCCC2)cc1	i	i	-20%	x	u	x
CCc1ccccc1NC(=O)Nc1nnc(N(C)Cc2ccccc2)s1	i	i	u	x	u	x
Cc1cnc(CNc2ccnc(-c3ccc(C(=O)N(C)C)cc3)n2)cn1	x	x	-4%	x	18%	x
CC(=O)Nc1ccc(SCC(=O)Nc2ccccc2-c2ccccc2)cc1	u	i	u	-9%	23µM*	-2%
CC(=O)c1cc2c(cc1NC(=O)c1cc(C)nn1-c1ccccc1)OCO2	i	5.8µM*	5.2µM*	-7%	3.7µM*	0%
OC(CNC1CCCC1)COCCOc1ccc(Br)cc1 (stereo not given)	u	i	u	-19%	u	-16%
CC(=O)Nc1cccc(NC(=O)c2c(-c3ccccc3Cl)noc2C)c1	16µM*	i	u	-12%	u	-7%
CC(C)(C)OC(=O)N1CCC(c2c(C(=O)N3CCN(c4ccccc4)CC3)cnn2-c2ccccc2)CC1	i	i	u	x	16µM*	x
COC(=O)COc1cccc(NC(=O)c2ccc(Cl)cc2)c1	i	i	u	11%	u	2%
CCC(C)NC(=O)CCc1c(C)nc2c(c(C)nn2-c2ccc(C)cc2)c1C (stereo not given)	x	x	15µM*	x	7.3µM*	x
SMILES	KB-V1 MDR tox	KB-3-1 tox	DT40 TDP1 CPT	HT1080 IDH1KD tx	DT40 TDP1 no CPT	HT1080-NT tox
Cc1cc(C)cc(N(CCC(=O)Nc2nnc(C3CC3)s2)S(=O)(=O)c2ccc(Cl)cc2)c1	8.2µM*	u	u	u	u	-20%
O=C(CN(C(=O)CNC(=O)c1cccs1)c1cccc(F)c1)NC1CCCC1	i	i	3%	-3%	-1%	5%
COc1cccc(CNC2CCCCCCC2)c1OC	i	i	7%	-4%	-19%	0%
COc1ccccc1C(=O)Nc1ccc(S(=O)(=O)Nc2ncccn2)cc1	i	i	-7%	x	0%	x
CC1(C)CCC(=O)N2CC[C@H]3C[C@H](OC(=O)Nc4ccccc4)C[C@@H]1[C@H]32	18µM*!	i	16µM*	-3%	u	1%
CCOC(=O)N1CCc2c(sc(NC(=O)CCS(=O)(=O)c3ccccc3)c2C(N)=O)C1	i	i	u	1%	u	1%
Cc1ccc(C)c2c1sc(=NC(=O)CN1C(=O)CCC1=O)n2C	i	i	u	11%	21µM*	-6%
CCNC(=O)N(CC)C[C@H]1N[C@@](Cc2ccccc2)(C(=O)OC)[C@H]2C(=O)N(Cc3ccccc3)C(=O)[C@@H]12	i	i	12%	13%	-28%	17%
CCCCn1c(=O)c2oc3ccccc3c2n(CC(=O)Nc2ccc(CC)cc2)c1=O	x	x	13µM*	x	u	x
CCOC(=O)c1c(NC(=O)CN2CCCCC2)sc2c1CCC(C=O)=C2Cl	i	i	4µM*	-22%	3.5µM*	-4%
Cc1cccc(Sc2c([N+](=O)[O-])ncn2C)c1	i	i	u	6%	23µM*	2%
COc1ccc(C)cc1-n1nnc(S(=O)(=O)c2ccc(C)cc2)c1C	i	i	u	x	u	x

Assay outcomes: PubChem, National Center for Advancing Translational Sciences (NCATS)
